Experimental data as given in the supplement of paper PMC10849652.
About 7,900 targets were measured; listed, in parts, are those with a hit and a random draw of the rest. About 0.6% of all pairs of compound and target were hits.

The targets below were run with c1cn2cc(-c3ccc4cn[nH]c4c3)nc(Nc3ccc(N4CCOCC4)cc3)c2n1 [entospletinib] (assay: log2 fold change, soluble protein after heating vs DMSO (PISA); higher = thermal stabilisation; K562 cells, 10 uM, 30 min; active = over 0.2 and 3.5 SD of the protein, either way, in both replicates (recomputed)).
Summary of the method: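 Soluble protein was defined as the supernatant after 21,000xg for 90 min. It came from K562 cells at 2×10^6 cells/mL given 10 μM compound for 30 min, heated in aliquots for 3 min across 48°C-58°C, pooled, and extracted in PBS with 0.5% NP-40 at 4°C, and was quantified by TMTpro 16plex LC-MS/MS with equalised channel sums. Thermal stability against control samples, from duplicates, is reported as log2 fold change.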

UniProt Q13356, sequence (Q13356 whole entry, looked up): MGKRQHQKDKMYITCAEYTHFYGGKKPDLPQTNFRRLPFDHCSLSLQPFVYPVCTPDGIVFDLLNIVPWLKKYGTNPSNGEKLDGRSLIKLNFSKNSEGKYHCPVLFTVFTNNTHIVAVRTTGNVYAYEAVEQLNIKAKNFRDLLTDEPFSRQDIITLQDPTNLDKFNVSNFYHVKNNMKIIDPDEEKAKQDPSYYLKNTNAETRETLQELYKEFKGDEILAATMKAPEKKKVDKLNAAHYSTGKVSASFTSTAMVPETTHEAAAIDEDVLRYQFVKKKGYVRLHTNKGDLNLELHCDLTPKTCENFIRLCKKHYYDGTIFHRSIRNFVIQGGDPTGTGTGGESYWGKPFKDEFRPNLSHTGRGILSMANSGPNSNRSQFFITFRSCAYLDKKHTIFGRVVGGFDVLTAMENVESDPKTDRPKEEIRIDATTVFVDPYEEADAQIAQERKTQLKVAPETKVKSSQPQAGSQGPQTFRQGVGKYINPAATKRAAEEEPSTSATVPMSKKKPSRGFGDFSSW
UniProt Q99541, sequence (Q99541 whole entry, looked up): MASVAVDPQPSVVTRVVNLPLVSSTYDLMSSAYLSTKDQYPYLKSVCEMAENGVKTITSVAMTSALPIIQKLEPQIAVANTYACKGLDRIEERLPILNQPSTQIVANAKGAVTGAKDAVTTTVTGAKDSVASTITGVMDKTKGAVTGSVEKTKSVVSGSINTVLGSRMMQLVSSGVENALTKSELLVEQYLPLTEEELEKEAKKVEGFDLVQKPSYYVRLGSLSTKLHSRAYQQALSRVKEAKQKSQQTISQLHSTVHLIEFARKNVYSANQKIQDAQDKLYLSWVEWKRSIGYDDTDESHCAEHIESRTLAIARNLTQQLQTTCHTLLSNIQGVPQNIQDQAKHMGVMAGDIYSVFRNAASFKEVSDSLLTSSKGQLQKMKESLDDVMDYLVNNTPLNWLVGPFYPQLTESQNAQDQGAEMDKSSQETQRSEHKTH
UniProt O43395, sequence (O43395 whole entry, looked up): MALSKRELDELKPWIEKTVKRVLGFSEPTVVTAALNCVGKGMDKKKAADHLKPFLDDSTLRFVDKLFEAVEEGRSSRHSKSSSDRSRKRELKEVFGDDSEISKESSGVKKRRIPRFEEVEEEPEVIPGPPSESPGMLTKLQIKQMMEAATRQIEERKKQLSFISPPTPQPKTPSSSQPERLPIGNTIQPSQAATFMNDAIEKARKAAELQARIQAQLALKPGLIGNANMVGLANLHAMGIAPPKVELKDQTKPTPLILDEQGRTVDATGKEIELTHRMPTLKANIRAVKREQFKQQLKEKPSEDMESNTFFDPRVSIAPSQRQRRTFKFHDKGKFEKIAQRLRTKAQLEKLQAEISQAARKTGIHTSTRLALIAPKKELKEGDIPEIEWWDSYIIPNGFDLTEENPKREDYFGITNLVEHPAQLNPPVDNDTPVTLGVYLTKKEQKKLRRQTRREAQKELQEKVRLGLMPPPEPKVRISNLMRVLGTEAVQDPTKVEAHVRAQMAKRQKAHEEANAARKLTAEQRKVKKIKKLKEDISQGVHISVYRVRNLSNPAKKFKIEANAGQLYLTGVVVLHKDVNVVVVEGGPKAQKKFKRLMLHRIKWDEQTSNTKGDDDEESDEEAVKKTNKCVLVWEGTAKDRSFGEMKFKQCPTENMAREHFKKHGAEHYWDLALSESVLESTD
UniProt P62195, sequence (P62195 whole entry, looked up): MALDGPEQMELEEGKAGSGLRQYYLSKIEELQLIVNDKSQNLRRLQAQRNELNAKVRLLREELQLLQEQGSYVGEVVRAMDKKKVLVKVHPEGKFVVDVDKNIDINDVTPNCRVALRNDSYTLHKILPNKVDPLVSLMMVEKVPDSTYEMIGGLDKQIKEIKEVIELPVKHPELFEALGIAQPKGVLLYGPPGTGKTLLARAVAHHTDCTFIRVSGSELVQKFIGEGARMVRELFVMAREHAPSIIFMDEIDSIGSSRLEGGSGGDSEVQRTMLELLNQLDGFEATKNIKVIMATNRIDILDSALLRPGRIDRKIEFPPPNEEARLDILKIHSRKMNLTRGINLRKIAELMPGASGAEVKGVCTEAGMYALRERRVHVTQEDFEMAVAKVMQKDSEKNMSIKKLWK
UniProt Q9H814, sequence (Q9H814 whole entry, looked up): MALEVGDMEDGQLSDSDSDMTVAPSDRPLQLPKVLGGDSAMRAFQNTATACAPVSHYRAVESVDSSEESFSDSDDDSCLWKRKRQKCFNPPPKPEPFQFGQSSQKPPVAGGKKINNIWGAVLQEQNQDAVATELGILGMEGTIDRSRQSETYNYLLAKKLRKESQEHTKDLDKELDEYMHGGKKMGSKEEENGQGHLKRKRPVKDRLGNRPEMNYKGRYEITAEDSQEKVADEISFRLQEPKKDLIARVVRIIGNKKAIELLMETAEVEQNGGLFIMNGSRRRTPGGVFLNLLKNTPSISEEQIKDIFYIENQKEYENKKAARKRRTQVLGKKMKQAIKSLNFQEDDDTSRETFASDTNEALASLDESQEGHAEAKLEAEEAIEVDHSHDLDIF
UniProt Q8IZL8, sequence (Q8IZL8 whole entry, looked up): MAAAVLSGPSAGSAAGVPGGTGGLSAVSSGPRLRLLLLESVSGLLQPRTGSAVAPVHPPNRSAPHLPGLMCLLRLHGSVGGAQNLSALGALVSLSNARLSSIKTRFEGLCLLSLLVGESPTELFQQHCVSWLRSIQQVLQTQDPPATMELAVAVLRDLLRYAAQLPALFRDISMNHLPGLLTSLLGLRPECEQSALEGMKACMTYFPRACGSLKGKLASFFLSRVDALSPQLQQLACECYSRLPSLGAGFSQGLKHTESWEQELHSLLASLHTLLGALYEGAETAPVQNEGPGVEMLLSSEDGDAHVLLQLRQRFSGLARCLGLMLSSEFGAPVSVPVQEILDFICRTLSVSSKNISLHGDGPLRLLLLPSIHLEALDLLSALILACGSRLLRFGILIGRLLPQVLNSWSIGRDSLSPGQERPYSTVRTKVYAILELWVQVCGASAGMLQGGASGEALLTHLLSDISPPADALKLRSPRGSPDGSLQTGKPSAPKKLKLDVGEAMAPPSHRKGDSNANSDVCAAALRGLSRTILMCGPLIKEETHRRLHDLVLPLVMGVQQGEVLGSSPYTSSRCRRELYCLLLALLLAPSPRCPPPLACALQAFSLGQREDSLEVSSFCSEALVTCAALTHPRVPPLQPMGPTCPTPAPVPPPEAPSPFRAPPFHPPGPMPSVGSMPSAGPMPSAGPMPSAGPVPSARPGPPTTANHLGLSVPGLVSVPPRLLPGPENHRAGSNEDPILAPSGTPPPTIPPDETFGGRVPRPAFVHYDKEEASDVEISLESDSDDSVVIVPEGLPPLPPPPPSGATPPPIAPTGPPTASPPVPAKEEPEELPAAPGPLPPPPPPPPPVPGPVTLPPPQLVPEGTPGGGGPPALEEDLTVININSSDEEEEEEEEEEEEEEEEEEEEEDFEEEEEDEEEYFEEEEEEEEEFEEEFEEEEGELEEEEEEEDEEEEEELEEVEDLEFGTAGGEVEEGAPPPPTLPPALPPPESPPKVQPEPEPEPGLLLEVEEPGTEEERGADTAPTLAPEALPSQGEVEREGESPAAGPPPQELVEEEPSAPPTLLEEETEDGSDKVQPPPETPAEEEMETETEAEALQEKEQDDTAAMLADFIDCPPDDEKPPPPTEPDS
UniProt P48556, sequence (P48556 whole entry, looked up): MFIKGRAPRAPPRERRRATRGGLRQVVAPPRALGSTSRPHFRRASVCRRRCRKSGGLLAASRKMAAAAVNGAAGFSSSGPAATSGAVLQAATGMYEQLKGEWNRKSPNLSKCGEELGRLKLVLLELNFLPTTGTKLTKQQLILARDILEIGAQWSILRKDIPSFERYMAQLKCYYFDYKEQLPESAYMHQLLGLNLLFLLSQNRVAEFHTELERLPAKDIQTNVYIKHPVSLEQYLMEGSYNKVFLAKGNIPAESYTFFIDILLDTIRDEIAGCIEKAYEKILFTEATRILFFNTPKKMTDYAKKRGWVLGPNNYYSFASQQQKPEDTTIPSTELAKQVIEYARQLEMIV
UniProt Q8NCC3, sequence (Q8NCC3 whole entry, looked up): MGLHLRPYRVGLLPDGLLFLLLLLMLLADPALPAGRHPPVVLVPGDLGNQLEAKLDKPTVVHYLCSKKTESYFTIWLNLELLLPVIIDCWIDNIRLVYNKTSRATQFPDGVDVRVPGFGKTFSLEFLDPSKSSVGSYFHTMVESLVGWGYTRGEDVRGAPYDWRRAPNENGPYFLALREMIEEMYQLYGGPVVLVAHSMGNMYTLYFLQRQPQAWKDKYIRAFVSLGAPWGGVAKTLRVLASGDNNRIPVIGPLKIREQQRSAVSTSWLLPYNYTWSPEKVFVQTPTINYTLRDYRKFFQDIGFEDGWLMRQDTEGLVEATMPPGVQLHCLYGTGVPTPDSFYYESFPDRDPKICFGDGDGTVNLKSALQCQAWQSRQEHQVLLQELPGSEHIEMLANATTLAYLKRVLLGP
UniProt P43686, sequence (P43686 whole entry, looked up): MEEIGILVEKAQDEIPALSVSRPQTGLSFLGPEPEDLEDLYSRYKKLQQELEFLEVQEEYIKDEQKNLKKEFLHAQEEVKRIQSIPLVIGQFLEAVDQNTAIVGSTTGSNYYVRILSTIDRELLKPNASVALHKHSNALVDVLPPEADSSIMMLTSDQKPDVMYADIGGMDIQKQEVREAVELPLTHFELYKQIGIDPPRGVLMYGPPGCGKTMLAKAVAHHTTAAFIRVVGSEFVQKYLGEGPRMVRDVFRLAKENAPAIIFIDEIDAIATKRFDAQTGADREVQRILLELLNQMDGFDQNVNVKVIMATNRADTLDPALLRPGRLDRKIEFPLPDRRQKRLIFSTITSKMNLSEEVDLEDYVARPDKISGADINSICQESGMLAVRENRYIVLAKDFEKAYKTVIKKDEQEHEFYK

log2 fold change, inactive:
PRMT3 (UniProt O60678) -0.036
PRPF3 (UniProt O43395) -0.08
PSMC5 (UniProt P62195) 0.005
PLIN2 (UniProt Q99541) 0.043
PSMC4 (UniProt P43686) -0.008
POLR2B (UniProt P30876) 0.193
POLR2A (UniProt P24928) 0.162
PLA2G15 (UniProt Q8NCC3) -0.063
PELP1 (UniProt Q8IZL8) -0.041
PSMD8 (UniProt P48556) 0.012
POLR2D (UniProt O15514) 0.162
PHAX (UniProt Q9H814) -0.005
PRKCG (UniProt P05129) 0.044
PPIL2 (UniProt Q13356) -0.027
QKI (UniProt Q96PU8) 0.065
PPP1R12A (UniProt O14974) -0.045
